The text below walks through data of PubChem BioAssay (EPA / NIEHS).

Values joined by “and” are separate entries in the source; they are usually repeats but may differ in a detail not shown here. Identical values can stand only once. Inconclusive results are not listed. Where a structure was tested more than once in an assay, its records may differ in their call. Active and inactive are the calls of the source. Rule for the calls, unless noted: active = hit-call score of the fitted dose curve at least 0.9, where 1 is the maximum; inactive = score below 0.9.

Assay [1] is described as follows: CCTE_Deisenroth_5AR_NBTE_donor: CCTE's 5alpha-reductase NanoBRET Target Engagement Assay […], Deisenroth Lab (AID 2284319). The note with it: actives raise or lower the signal. The gist of the method:
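HEK293T cells were reverse transfected with an SRD5A2-NanoLuc vector for 20 h, exposed to test chemical (8 points, 10 nM - 29.9 uM) for 3 h, then testosterone tracer for 2 h more. Donor luminescence (460 nm) was read; bidirectional fit versus DMSO.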

Assay [2] in a line: CCTE_Deisenroth_5AR_NBTE_acceptor: CCTE's 5alpha-reductase NanoBRET Target Engagement Assay - Autofluorescence Screen, Deisenroth Lab (AID 2284321).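 Note: compound fluorescence in the acceptor channel under 460 nm excitation flags autofluorescence artifacts.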 The conditions noted are these: actives raise or lower the signal. The gist of the method: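 Acceptor fluorescence intensity was read as an artifact-detection endpoint. Test chemicals at an assumed nominal 100 uM were excited at 460 nm across three independent runs. Activity was fitted bidirectionally against DMSO.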

The next assay concerns SRD5A2 (gene 6716). In words: CCTE_Deisenroth_5AR_NBTE_ratio: CCTE's 5alpha-reductase NanoBRET Target Engagement Assay - Ratio, Deisenroth Lab (AID 2284322). The note with it: actives raise or lower the signal. The gist of the method:
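Reverse-transfect HEK293T with pNLF1-C-SRD5A2, express 20 h. Pre-incubate cells with chemical 3 h (8-point series, 10 nM - 29.9 uM, duplicate). Add testosterone tracer, 2 h more. Add substrate/inhibitor, read donor and acceptor emission.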

Assay [3] has as its system Brachyury (BRA) Protein Expression, Deisenroth Lab, TBXT (gene 6862). Nature of the assay: CCTE_Deisenroth_DEVTOX-GLR_legacy_Bra: (Legacy) CCTE's DevTox GLR-Endo Assay Evaluation of Brachyury (BRA) Protein Expression, Deisenroth Lab (AID 2284329). The gist of the method: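 RUES2-GLR human pluripotent cells differentiated 48 h with two 24-h-interval chemical exposures (1 nM - 200 uM, 10 points); fixed, nuclear-stained, imaged. Bra+ cell percentage (intensity 5x BMAD above pluripotent control median) fitted relative to 0.2% DMSO.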

A short description of assay [4]: VALA_TUBHUV_Agonist_CellCount: Viability Assessment in the VALA Sciences human Umbilical Vein Endothelial Tubule Formation (TUBHUV) Agonism Assay (AID 2284309; active = hit-call score of the fitted dose curve at least 0.9, where 1 is the maximum). The gist of the method:
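HUVEC co-cultured 1:3 with HDF for 3 days in 10 ng/ml VEGF, then compounds added in VEGF medium for a further 3 days (72 h). Nuclear-stain/CD31 imaging cell count. Positive-direction fit versus 0.1% DMSO vehicle.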

A short description of assay [5]: VALA_TUBIPS_Agonist_TubuleLength: VALA Sciences human iPS-derived Endothelial Tubule Formation (TUBIPS) Agonism Assay (AID 2284311; active = hit-call score of the fitted dose curve at least 0.9, where 1 is the maximum). The gist of the method:
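Human iPS-derived endothelial cells were exposed to compound for 72 h. Tubule formation was imaged by high-content fluorescence and scored as gain of signal relative to DMSO vehicle (agonist mode).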

Assay [6] is described as follows: VALA_TUBIPS_Antagonist_TubuleLength: VALA Sciences human iPS-derived Endothelial Tubule Formation (TUBIPS) Antagonist Assay (AID 2284313; active = hit-call score of the fitted dose curve at least 0.9, where 1 is the maximum). The gist of the method:
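Cells grown 3 days with 10 ng/ml VEGF, then exposed to compounds in VEGF medium for another 3 days. After fixation, nuclear stain and CD31 immunofluorescence imaging gave mean total tubule length against 0.1% DMSO; suramin (100 uM) inhibition control.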

Assay [7] is described as follows: VALA_MIGHUV2_WoundArea: VALA Sciences human Umbilical Vein Endothelial Cell Migration (MIGHUV) Assay, Area of Scratch Wound after Recovery (AID 2284316; active = hit-call score of the fitted dose curve at least 0.9, where 1 is the maximum). The essentials:
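HUVEC seeded at 9000 cells/well, scratched after 24 h; test chemical added within 30 min, 6-point concentration response in triplicate (0.1% DMSO vehicle). After 24 h wound recovery, cells fixed and Hoechst-stained nuclei in wound area imaged; Cytochalasin D reference control.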

Assay [8] can be described thus: VALA_TUBHUV_Antagonist_TubuleLength: VALA Sciences human Umbilical Vein Endothelial Tubule Formation (TUBHUV) Antagonism Assay (AID 2284325; active = hit-call score of the fitted dose curve at least 0.9, where 1 is the maximum). The gist of the method: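 HUVEC–HDF co-culture (1:3) pre-grown 3 days with 10 ng/ml VEGF, then 3 days with compound plus VEGF. Fixed, nuclear and CD31 stained; total tubule length by imaging versus 0.1% DMSO; suramin 100 uM positive control.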

Assay [9] is described as follows: CCTE_Mundy_HCI_iCellGluta_NOG_NeuriteLength: CCTE's Neurite Outgrowth Assay in iCellGluta cells for Neurite Length, Mundy Lab (AID 2284318; active = hit-call score of the fitted dose curve at least 0.9, where 1 is the maximum). The essentials:
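Automated high-content imaging of betaIII-tubulin (Alexa Fluor-488) and Hoechst-stained cells gave neurite length, normalized to the DMSO baseline.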

For the next assay, the system named is IYD (gene 389434). In words: CCTE_GLTED_hIYD: CCTE's human Iodotyrosine Deiodinase (xIYD) Inhibition Assay, Great Lakes Toxicology and Ecology Division (GLTED) Lab (AID 2284317; active = hit-call score of the fitted dose curve at least 0.9, where 1 is the maximum;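 note: cell-free human IYD enzyme made in baculovirus insect cells; iodide freed from monoiodotyrosine measured by cerium arsenite color change at 420 nm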). The gist of the method:
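First, recombinant human IYD (baculovirus-insect cells), MIT and chemical incubated 3 h. Next, iodide isolated on Dowex. Finally, Sandell-Kolthoff rate read at 420 nm, with platewise normalization to MNT and solvent controls.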

A short description of assay [10]: TAMU_PeakParms_SingleDonor1434_Asystole: Texas A&M University (TAMU) 1.5-hr Human Induced Pluripotent Stem Cell (iPSC)-derived Cardiomyocytes Calcium (Ca+2) Flux Assay for Cardiotoxicity: Asystole (quiescence of beating) (AID 2284328; active = hit-call score of the fitted dose curve at least 0.9, where 1 is the maximum). The essentials: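 Human iPSC-derived cardiomyocytes (donor 1434) were exposed to 0.2, 1, 10 and 100 uM compound in 0.5% DMSO for 90 min at 37C. Ca2+-dye fluorescence gave average peak frequency; POD is EC95, a 95% beat-rate drop versus DMSO.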

A short description of assay [11]: IUF_NPC5_oligodendrocyte_differentiation_120hr: Leibniz Research Institute for Environmental Medicine (IUF) 120-hour Oligodendrocyte Differentiation Assay (NPC5) (AID 2284304; active = hit-call score of the fitted dose curve at least 0.9, where 1 is the maximum;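 note: primary human fetal neural progenitor spheres plated to migrate and differentiate; share of O4-positive cells among Hoechst nuclei found by CNN image analysis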). The gist of the method: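 Oligodendrocyte differentiation was scored after 120 h as the O4-positive share of Hoechst-stained nuclei across the neurosphere migration area, using a trained convolutional neural network on high-content fluorescence images. Human fetal neural progenitor spheres were dosed from day 0, normalised to DMSO.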

Assay [12] in a line: IUF_NPC4_neurite_area_120hr: Leibniz Research Institute for Environmental Medicine (IUF) 120-hour Neuronal Morphology Assay for Neurite Area (NPC4) (AID 2284305; active = hit-call score of the fitted dose curve at least 0.9, where 1 is the maximum). The gist of the method: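 Human fetal cortex-derived neural progenitor spheres (0.3 mm, GW 16-19) plated on poly-D-lysine/laminin in N2 differentiation medium and exposed from day 0 for 120 h across 7 concentrations plus solvent control. Neurite area is mean pixel area per TUBB3-positive neuron via skeletonization, analysed relative to DMSO.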

Assay [13] is described as follows: IUF_NPC2-5_cytotoxicity_72hr: Cytotoxicity Assessment at 72 hours in the Leibniz Research Institute for Environmental Medicine (IUF) Neural Progenitor Cell Migration and Differentiation Assay for Cytotoxicity (NPC2-5) (AID 2284306; active = hit-call score of the fitted dose curve at least 0.9, where 1 is the maximum;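 note: LDH release into supernatant measured by resorufin fluorescence marking membrane damage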). The essentials: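 Human fetal (GW 16-19) neural progenitor spheres, 0.3 mm, plated on poly-D-lysine/laminin in N2 differentiation medium and exposed from day 0 to 7 concentrations plus solvent control (DMSO ≤0.1%). LDH-dependent resazurin-to-resorufin fluorescence in supernatant at 72 h.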

Assay [14] in a line: IUF_NPC2-5_cytotoxicity_120hr: Cytotoxicity Assessment at 120 hours in the Leibniz Research Institute for Environmental Medicine (IUF) Neural Progenitor Cell Migration and Differentiation Assay (NPC2-5) (AID 2284307; active = hit-call score of the fitted dose curve at least 0.9, where 1 is the maximum). The gist of the method: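 Sphere plating starts differentiation and exposure together at day 0. Compound solution is half-replaced on day 3. At 120 h, medium supernatant is taken for an LDH membrane-integrity read based on resazurin reduction to resorufin fluorescence.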

A short description of assay [15]: IUF_NPC2-5_cell_number_120hr: Cell Number Assessment at 120 hours in the Leibniz Research Institute for Environmental Medicine (IUF) Neural Progenitor Cell Migration and Differentiation Assay (NPC2-5) (AID 2284308).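 Note: count of Hoechst-stained nuclei in migration zone around plated human neural progenitor spheres.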 The essentials:
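hNPC spheres, one per well, PDL/laminin, N2 medium, 37C, 5% CO2. Dosing day 0 → half-medium change with fresh compound day 3 → fix 120 h. Readout: Hoechst+ nuclei count, migration area; 7 concentrations plus solvent control.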

The nature of assay [16]: IUF_NPC2-5_viability_120hr: Viability Assessment at 120 hours in the Leibniz Research Institute for Environmental Medicine (IUF) Neural Progenitor Cell Migration and Differentiation Assay (NPC2-5) (AID 2284312). The essentials:
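Human fetal (GW 16-19) neural progenitor spheres of 0.3 mm were plated on poly-D-lysine/laminin in N2 differentiation medium and exposed from day 0 for 120 h, with half-medium refresh at day 3. Viability was read as alamar blue resazurin-to-resorufin fluorescence against DMSO.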

Assay [17] in a line: VALA_TUBHUV_Antagonist_CellCount: Viability Assessment in the VALA Sciences human Umbilical Vein Endothelial Tubule Formation (TUBHUV) Antagonism Assay (AID 2284310; active = hit-call score of the fitted dose curve at least 0.9, where 1 is the maximum). The essentials: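 HUVEC co-cultured with HDF (1:3) 3 days in 10 ng/ml VEGF, then 3 days with compounds in VEGF medium. Fixed, nuclear stain and CD31 immunofluorescence, imaged; cell counts fitted versus 0.1% DMSO, loss of signal read as lower viability.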

In the next assay the test system is TTR (gene 7276). In words: CCTE_GLTED_hTTR_0.5uM: CCTE's human Transthyretin (hTTR) Inhibition Assay, with 0.5uM TTR, Great Lakes Toxicology and Ecology Division (GLTED) Lab (AID 2284320). The essentials:
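Cell-free displacement assay in which human TTR at 0.5 uM was incubated with test chemical for 2 h. Displacement of the ANSA probe was read by fluorescence at 380 nm excitation/475 nm emission. Loss of signal was fitted in the positive direction versus DMSO.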

Consider `COCC(C)O` (stereo not given), for which the molecule was classed as inactive (in assay [1]; in assay [2]; in the assay with SRD5A2 (gene 6716)).

With `CC(O)CO` (stereo not given), the result in assay [3] was inactive.

`O=C(O)Cc1cc(I)c(Oc2cc(I)c(O)c(I)c2)c(I)c1`: the outcome in assay [4], in assay [5], in assay [6], in assay [7] and in assay [8] was inactive.

`OCCC(F)(F)C(F)(F)C(F)(F)C(F)(F)C(F)(F)C(F)(F)C(F)(F)C(F)(F)F`: in [9], the molecule was classed as inactive.

In the case of `O=C1OC2(c3ccccc31)c1cc(Br)c(O)c(Br)c1Oc1c2cc(Br)c(O)c1Br`, the figures for the AC50 in the assay with IYD (gene 389434) and in the assay with SRD5A2 (gene 6716) were 42.2 µM (active) and 7.55 µM (active), respectively. The outcome in assay [1] and in assay [2] was inactive.

Turning to `OCCC(F)(F)C(F)(F)C(F)(F)C(F)(F)C(F)(F)C(F)(F)F`, the result in assay [9] was inactive.

Consider `c1ccc2cc3c(ccc4ccccc43)cc2c1`, for which, in assay [10], the result was inactive.

For the molecule `O=[N+]([O-])c1ccc(O)cc1`, the molecule was called inactive in assay [1] and in assay [2]. Further, the AC50 with SRD5A2 (gene 6716) is 71.2 µM (active).

As for `CCCCCCCCCCCCCC[N+](C)(C)C`, the AC50 in the assay with IYD (gene 389434) is 88.3 µM (active); in assay [1] it was 42.7 µM (active); in assay [2] it was 26.2 µM (active); with SRD5A2 (gene 6716), 75.1 µM (active).

For `CCOC(=O)CC(O)(CC(=O)OCC)C(=O)OCC`, the molecule was called inactive (in [1]; in assay [2]; with SRD5A2 (gene 6716)).

As for `CCCCCCCCOC(=O)CCCCCCCCC(=O)OCCCCCCCC`, the molecule was called inactive (in assay [1]; in [2]; with SRD5A2 (gene 6716)).

With `c1ccc2c(c1)Cc1ccccc1-2`, in [10], the result was inactive.

For the molecule `CC(C)(C)c1cccc(C(C)(C)C)c1O`, in the assay on IYD (gene 389434), the AC50 was 100 µM (active).

As to `CC1=C(/C=C/C(C)=C/C=C/C(C)=C/C(=O)O)C(C)(C)CCC1`, the molecule was called inactive in [11], in [12], in assay [13], in assay [14], in assay [15] and in assay [16]. For the same molecule, in assay [3], the AC50 is 11.7 µM (active).

As to `CC#C[C@]1(O)CC[C@H]2[C@@H]3CCC4=CC(=O)CCC4=C3[C@@H](c3ccc(N(C)C)cc3)C[C@@]21C`, the outcome in assay [11], in [12], in assay [13], in assay [14], in assay [15] and in [16] was inactive. Also, the outcome in assay [9] and in [10] was inactive. For the same molecule, in [9], the AC50 is 50 µM (active).

With `CC(C)(C)c1ccc(O)c(C(C)(C)C)c1`, the AC50 in the assay with IYD (gene 389434) is 100 µM (active).

On to `CCC(=C(c1ccc(O)cc1)c1ccc(OCCN(C)C)cc1)c1ccccc1`, for which, in the assay on IYD (gene 389434), the molecule was called inactive.

On to `CCCCCCCCCCCCc1ccccc1S(=O)(=O)O`, for which the AC50 in assay [4] is 1.98 µM (active); in the assay on IYD (gene 389434), 34.4 µM (active). Further, the molecule was called inactive in [17], in assay [6] and in [7].

On to `C[C@@H]1C[C@H]2[C@@H]3CCC4=CC(=O)C=C[C@]4(C)[C@@]3(F)[C@@H](O)C[C@]2(C)[C@@]1(O)C(=O)COP(=O)(O)O`, for which the outcome in assay [3] was inactive.

For the molecule `FC(F)(I)C(F)(F)C(F)(F)C(F)(F)C(F)(F)C(F)(F)I`, in the assay on TTR (gene 7276), the AC50 is 1.91 µM (active) and 1.88 µM (active).

With `c1ccc2c(c1)ccc1ccccc12`, the outcome in [10] was inactive.

Consider `CCN(CC)CCNc1ccc(CNC=O)c2sc3ccc(OC)cc3c(=O)c12`, for which the call (in assay [1]; in assay [2]; in the assay on SRD5A2 (gene 6716)) was inactive.

In the case of `COCC(C)OCC(C)O` (stereo not given), the result (in assay [1]; in assay [2]; with SRD5A2 (gene 6716)) was inactive.

In the case of `C=C(C)C(=O)OCCC(F)(F)C(F)(F)C(F)(F)C(F)(F)C(F)(F)C(F)(F)F`, the outcome in [9] was inactive.

With `CN1CCC[C@H]1c1cccnc1`, the call in [11], in assay [12], in assay [13], in [14], in assay [15] and in assay [16] was inactive.
